Screening results as filed in PubChem BioAssay.
Gal4-VP16 FLuc: inhibits Gal4-VP16 luciferase reporter, ROR gamma counter-screen. AID 2546. hit rate 3.5% among 310,000. Drosophila S2 Gal4-VP16 UAS-luciferase, luminescence, 20 h. Potency, µM (top dose mostly 53.6 µM), hits mostly inhibitors;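 also: Gal4-VP16 expression switched on by copper sulfate through the metallothionein promoter; nearly all actives have a fitted effect of over 50% in size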
RORgamma inh: inhibitors of mouse ROR gamma transcriptional activity | hit rate 5.4% among 310,000 | P51450 | Potency, µM (titrated, usually from 53.6 µM), actives largely listed as inhibitors | Drosophila S2 Gal4-RORgamma UAS-luciferase reporter, 20 h; also: nearly all actives have a fitted effect of over 60% in size
Target sequence (P51450 whole entry, looked up, the tested form may be a part): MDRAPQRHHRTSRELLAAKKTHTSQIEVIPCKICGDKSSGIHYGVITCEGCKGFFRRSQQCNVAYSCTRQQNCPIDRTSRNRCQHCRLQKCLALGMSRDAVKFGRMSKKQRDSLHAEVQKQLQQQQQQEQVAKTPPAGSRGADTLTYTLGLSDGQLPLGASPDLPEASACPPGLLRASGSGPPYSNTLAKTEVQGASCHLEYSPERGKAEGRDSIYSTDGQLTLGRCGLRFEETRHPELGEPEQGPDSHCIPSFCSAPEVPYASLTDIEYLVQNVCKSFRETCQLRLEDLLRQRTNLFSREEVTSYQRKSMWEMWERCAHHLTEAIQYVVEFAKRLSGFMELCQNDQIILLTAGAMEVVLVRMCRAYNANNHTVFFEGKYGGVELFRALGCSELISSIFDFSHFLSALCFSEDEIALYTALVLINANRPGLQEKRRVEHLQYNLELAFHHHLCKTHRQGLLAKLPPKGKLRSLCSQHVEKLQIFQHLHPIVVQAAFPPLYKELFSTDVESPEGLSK
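Compounds are pin-transferred onto Drosophila Schneider cells expressing a copper-inducible Gal4–ROR gamma transactivation domain fusion. After 1 hr, copper sulfate is added to 700 uM final; luciferase is read 20 hr later.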
TDP1 cell CPT: growth inhibition of DT40 Tdp1-/-;hTDP1 cells with camptothecin (screen for TDP1 inhibitors); Potency, µM (highest dose often 46.2 µM), actives largely listed as inhibitors; chicken DT40 Tdp1-/-;hTDP1 cells + 20 nM CPT, ATP luminescence, 48 h; hit rate 12% among 420,000; also: nearly all actives have a fitted effect of over 55% in size
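Chicken DT40 Tdp1-/- cells complemented with human TDP1, 400 cells/well, exposed to compounds plus 20 nM camptothecin for at least 48 h at 37 C; viability read as ATP content by CellTiter-Glo luminescence.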
DT40 TDP1 no CPT: qHTS for Inhibitors of human tyrosyl-DNA phosphodiesterase 1 (TDP1): qHTS in cells in absence of CPT. DT40 Tdp1-/- hTDP1 cells, no CPT, ATP luminescence, 48 h. hit rate 15% among 420,000. AID 686978, 2013. Potency, µM (highest dose often 46.2 µM), actives largely listed as inhibitors; also: nearly all actives have a fitted effect of over 55% in size
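Camptothecin absent (DMSO only). Human TDP1-complemented DT40 knockout cells, 400 cells/well, 37 °C for minimum 48 hr; ATP measured via CellTiter-Glo, 30 min dark incubation, luminescence.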
IL-1B inflam inh: inhibitors of inflammasome signaling (IL-1 beta secretion). THP-1 LPS/ATP IL-1B secretion, AlphaLISA, 16 h; stronger effect = lower value. hit rate 4.7% among 360,000. activity change, % at 57.5 µM; in the data active = activity change below about -50%; inconclusive = mostly about -30% to -49%
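Secreted IL-1B measured by AlphaLISA bead assay after 16 h compound exposure of THP-1 cells; compounds (final up to 57.5 uM) added 1 h before LPS (250 ng/mL) and ATP (1.25 mM) stimulation; lower signal means less secretion.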
ELG1 DNA repair: ELG1-dependent DNA repair inhibition; HEK293T ELG1-luciferase reporter, luminescence, 16 h; DNA damage induced by 5-fluorouridine; Potency, µM (doses to about 46.1 µM), most hits filed as inhibitors; hit rate 2.3% among 330,000; also: nearly all actives have a fitted effect of over 55% in size
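Cells (2,000 per well) received 5-fluorouridine plus test compound or DMSO and were incubated 16 hr at 37 °C, 5% CO2. Luciferase activity was read by luminescence 30 min after ONE-Glo addition; signal suppression marked inhibition of damage-induced ELG1 function.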
Large screens that a line does not name were inactive. A selection: hits, their analogues and other compounds. The true share with any hit is near 21%. Unless noted, calls follow the shape of the dose curve; as a rule, active = well fitted curve in the direction sought with a large enough effect; inconclusive = small, poorly fitted or top-dose-only effect, or another doubt; inactive = no such curve, though single readings can be large; an effect the other way counts as inactive or inconclusive.

COc1cc(C(=O)Oc2cccc(/C=N/NC(=O)c3cccnc3)c2)cc(OC)c1OC	TDP1 cell CPT 6.5µM, DT40 TDP1 no CPT 9.2µM, ELG1 DNA repair inconclusive
CC1CN(Cc2ccccc2)C(=S)N(c2ccccc2)C1=O (stereo not given)	none (no result: Gal4-VP16 FLuc, RORgamma inh, ELG1 DNA repair)
Fc1c(F)c(F)c(CSc2nc3ccccc3[nH]2)c(F)c1F	ELG1 DNA repair inconclusive
Cc1ccc(S(=O)(=O)NCc2ccccc2)cc1C(=O)NCc1ccncc1	none (no result: Gal4-VP16 FLuc, RORgamma inh, ELG1 DNA repair)
O=C(CNC(=O)c1ccc(Cl)cc1Cl)OCCOc1ccccc1F	none (no result: Gal4-VP16 FLuc, RORgamma inh)
COC(=O)c1[nH]c2cc(OC)c(OC)cc2c1NC(=O)c1cccc(OC)c1	TDP1 cell CPT inconclusive, DT40 TDP1 no CPT 21µM, IL-1B inflam inh inconclusive, ELG1 DNA repair inconclusive
Nc1ccccc1SC1CC(=O)N(c2ccc(Cl)c(Cl)c2)C1=O (stereo not given)	TDP1 cell CPT 26µM, DT40 TDP1 no CPT 13µM, IL-1B inflam inh inconclusive
O=c1c(O)c(-c2ccc(O)c(O)c2)oc2cc(O)ccc12	TDP1 cell CPT 23µM, DT40 TDP1 no CPT 6.7µM, IL-1B inflam inh -83 (no result: ELG1 DNA repair)
CCOC(=O)c1[nH]c2ccc(OC)cc2c1NC(=O)c1ccc(OC)c(OC)c1	DT40 TDP1 no CPT inconclusive, ELG1 DNA repair inconclusive
CN1CCN(c2ncc3ncc(=O)n(-c4ccccc4)c3n2)CC1	none (no result: IL-1B inflam inh, ELG1 DNA repair)
CCCCCOc1ccc(Br)cc1/C(C)=N/NC1=NCCN1	Gal4-VP16 FLuc inconclusive, RORgamma inh 2.5µM, TDP1 cell CPT 5.8µM, DT40 TDP1 no CPT 4.6µM, IL-1B inflam inh -103, ELG1 DNA repair inconclusive
COc1ccc(S(=O)(=O)N2CCC(C(=O)N[C@@H](C)C(=O)NC3CCCC3)CC2)cc1	TDP1 cell CPT 16.4µM, DT40 TDP1 no CPT inconclusive
CC(C)(C)NC(=O)c1cc(C(C)(C)C)c(O)c(C(C)(C)C)c1	Gal4-VP16 FLuc inconclusive, ELG1 DNA repair inconclusive
O=C(Nc1ccccc1N1CCOCC1)c1cccnc1	none
CCC(=O)N1c2ccc(S(=O)(=O)N3CCOCC3)cc2CC1C (stereo not given)	none
COc1cc(C(=O)NC2CC(C)(C)Cc3c2cnn3-c2ccccc2)cc(OC)c1OC (stereo not given)	DT40 TDP1 no CPT inconclusive, ELG1 DNA repair inconclusive
Cc1cccc(-n2cc(CNCCN3CCOC3=O)c(-c3cccc(F)c3)n2)c1	TDP1 cell CPT inconclusive, DT40 TDP1 no CPT 21µM, IL-1B inflam inh -57
Cc1ccc2c(CC(=O)NCc3ccccc3)coc2c1C	TDP1 cell CPT 4.1µM, DT40 TDP1 no CPT 3.3µM (no result: Gal4-VP16 FLuc, RORgamma inh, IL-1B inflam inh, ELG1 DNA repair)
c1ccc(CNc2ncnc3nc(N4CCOCC4)[nH]c23)cc1	TDP1 cell CPT inconclusive (no result: Gal4-VP16 FLuc, RORgamma inh, IL-1B inflam inh, ELG1 DNA repair)
O=C(CNC(=S)NC(=O)c1ccc(F)cc1)c1ccccc1	RORgamma inh 11µM
CCOc1ccc(-c2n[nH]c(=S)n2Cc2ccccc2)cc1	Gal4-VP16 FLuc 5.62µM, RORgamma inh 6.31µM, TDP1 cell CPT inconclusive, DT40 TDP1 no CPT 20.6µM
O=C1CC(Sc2cccs2)C(=O)N1c1ccccc1 (stereo not given)	Gal4-VP16 FLuc 7.9µM, RORgamma inh 4.5µM, TDP1 cell CPT 3.7µM, DT40 TDP1 no CPT 3.7µM
O=C(Cn1cnc([N+](=O)[O-])n1)N/N=C/c1cccc(Cl)c1	none
CSc1cccc(NS(=O)(=O)c2ccc(-c3coc(C)n3)cc2)c1	Gal4-VP16 FLuc inconclusive, RORgamma inh inconclusive, TDP1 cell CPT inconclusive, DT40 TDP1 no CPT 15µM, ELG1 DNA repair inconclusive
O=C(CCC(=O)N1CCN(c2ccc(Cl)c(Cl)c2)CC1)c1ccccc1	TDP1 cell CPT 21µM, DT40 TDP1 no CPT 18µM
